According to PubChem BioAssay (NCATS):
Values joined by “and” are separate entries in the source; they are usually repeats but may differ in a detail not shown here. Equal entries are not always repeated. Records with an inconclusive call do not appear. Active and inactive are the calls of the source. The call rests on the fitted dose curve; in most records, active means well fitted inhibition curve with a large enough effect; inconclusive means small, poorly fitted or top-dose-only effect; inactive means flat fitted curve, though single readings scatter.

What was measured:
GB4 = experiment: qHTS profiling for inhibitors of Plasmodium falciparum proliferation (AID 504749);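 further: 0% = DMSO vehicle and full inhibition = artemisinin control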; settings: P. falciparum in erythrocytes, SYBR Green DNA, 72 h; series mostly up to 28.7 µM
Summary of the method: (§1)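 Readout was DNA-dye fluorescence from lysed cultures, ex 485/em 535 nm. Parasitized red cells had grown 72 h with compound; data scaled between 0.29 uM artemisinin and DMSO wells and corrected using vehicle-only plates.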

HB3 = experiment: as above; settings: P. falciparum in erythrocytes, SYBR Green DNA, 72 h; series mostly up to 28.7 µM
Summary of the method: as §1

ICS = experiment: as above; settings: P. falciparum in erythrocytes, SYBR Green DNA, 72 h; series mostly up to 28.7 µM
Summary of the method: as §1

JCK = experiment: as above; settings: P. falciparum in erythrocytes, SYBR Green DNA, 72 h; series mostly up to 28.7 µM
Summary of the method: as §1

N140 = experiment: as above; settings: P. falciparum in erythrocytes, SYBR Green DNA, 72 h; series mostly up to 28.7 µM
Summary of the method: as §1

P93_24 = experiment: as above; settings: P. falciparum in erythrocytes, SYBR Green DNA, 72 h; series mostly up to 28.7 µM
Summary of the method: as §1

P94_40 = experiment: as above; settings: P. falciparum in erythrocytes, SYBR Green DNA, 72 h; series mostly up to 28.7 µM
Summary of the method: as §1

PAD = experiment: as above; settings: P. falciparum in erythrocytes, SYBR Green DNA, 72 h; series mostly up to 28.7 µM
Summary of the method: as §1

PC15 = experiment: as above; settings: P. falciparum in erythrocytes, SYBR Green DNA, 72 h; series mostly up to 28.7 µM
Summary of the method: as §1

PC26 = experiment: as above; settings: P. falciparum in erythrocytes, SYBR Green DNA, 72 h; series mostly up to 28.7 µM
Summary of the method: as §1

PC49 = experiment: as above; settings: P. falciparum in erythrocytes, SYBR Green DNA, 72 h; series mostly up to 28.7 µM
Summary of the method: as §1

SC27B = experiment: as above; settings: P. falciparum in erythrocytes, SYBR Green DNA, 72 h; series mostly up to 28.7 µM
Summary of the method: as §1

TAB109 = experiment: as above; settings: P. falciparum in erythrocytes, SYBR Green DNA, 72 h; series mostly up to 28.7 µM
Summary of the method: as §1

TAB113 = experiment: as above; settings: P. falciparum in erythrocytes, SYBR Green DNA, 72 h; series mostly up to 28.7 µM
Summary of the method: as §1

TAB165 = experiment: as above; settings: P. falciparum in erythrocytes, SYBR Green DNA, 72 h; series mostly up to 28.7 µM
Summary of the method: as §1

W2 = experiment: as above; settings: P. falciparum in erythrocytes, SYBR Green DNA, 72 h; series mostly up to 28.7 µM
Summary of the method: as §1

CRL-7250 = normal cell line; experiment: Cytotoxic Profiling of Annotated Libraries Using Quantitative High-Throughput Screening (AID 1296008); settings: Five cell lines viability, CellTiter-Glo ATP luminescence, 48-72 h; max response: stronger effect = lower value; on max response: on the % scale 0 is the no-effect control and ±100 the full control effect
Summary of the method: (§2)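 Cells exposed to compounds for 48 or 72 hr at 37 degrees Celsius. Viability read as ATP-coupled luminescence with CellTiter-Glo after 10 min at room temperature.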

HEK293 = experiment: as above; settings: Five cell lines viability, CellTiter-Glo ATP luminescence, 48-72 h; max response: stronger effect = lower value
Summary of the method: as §2

HaCat = experiment: as above; settings: Five cell lines viability, CellTiter-Glo ATP luminescence, 48-72 h; max response: stronger effect = lower value
Summary of the method: as §2

KB-3-1 = experiment: as above; settings: Five cell lines viability, CellTiter-Glo ATP luminescence, 48-72 h; max response: stronger effect = lower value
Summary of the method: as §2
Further: nearly all actives have a fitted effect of over 60% in size.

O=C(O)c1ccccc1-c1ccc(C(F)(F)F)cc1
inactive: Potency (GB4) | Potency (HB3) | Potency (ICS) | Potency (JCK) | Potency (N140) | Potency (P93_24) | Potency (P94_40) | Potency (PAD) | Potency (PC15) | Potency (PC26) | Potency (PC49) | Potency (SC27B) | Potency (TAB109) | Potency (TAB113) | Potency (TAB165) | Potency (W2) | outcome (CRL-7250) | outcome (HEK293) | outcome (HaCat) | max response (KB-3-1) -5.64%

CCCCCCCCCCCCOS(=O)(=O)O
inactive: Potency (GB4) | Potency (HB3) | Potency (ICS) | Potency (JCK) | Potency (N140) | Potency (P93_24) | Potency (P94_40) | Potency (PAD) | Potency (PC15) | Potency (PC26) | Potency (PC49) | Potency (SC27B) | Potency (TAB109) | Potency (TAB113) | Potency (TAB165) | Potency (W2) | outcome (CRL-7250) | outcome (HEK293) | outcome (HaCat) | max response (KB-3-1) 16.2%

O=S(=O)(O)NC1CCCCC1
inactive: Potency (GB4) | Potency (HB3) | Potency (ICS) | Potency (JCK) | Potency (N140) | Potency (P93_24) | Potency (P94_40) | Potency (PAD) | Potency (PC15) | Potency (PC26) | Potency (PC49) | Potency (SC27B) | Potency (TAB109) | Potency (TAB113) | Potency (TAB165) | max response (CRL-7250) -7.57% | outcome (HEK293) | outcome (HaCat) | max response (KB-3-1) -17.7%

CCC(=O)Nc1ccc(O)cc1
inactive: Potency (GB4) | Potency (HB3) | Potency (ICS) | Potency (JCK) | Potency (N140) | Potency (P93_24) | Potency (P94_40) | Potency (PAD) | Potency (PC15) | Potency (PC26) | Potency (PC49) | Potency (SC27B) | Potency (TAB109) | Potency (TAB113) | Potency (TAB165) | Potency (W2) | max response (CRL-7250) -0.238% | outcome (HEK293) | outcome (HaCat) | max response (KB-3-1) 18.3%

Nc1ccc(S(=O)(=O)Nc2ccccc2)cc1
inactive: Potency (GB4) | Potency (HB3) | Potency (ICS) | Potency (JCK) | Potency (N140) | Potency (P93_24) | Potency (P94_40) | Potency (PAD) | Potency (PC15) | Potency (PC26) | Potency (PC49) | Potency (SC27B) | Potency (TAB109) | Potency (TAB113) | Potency (TAB165) | Potency (W2) | outcome (CRL-7250) | outcome (HEK293) | outcome (HaCat) | max response (KB-3-1) 8.52%

CCCCCCCCCCCCCCCCCCOCC(O)CO (configuration not stated)
inactive: Potency (GB4) | Potency (HB3) | Potency (ICS) | Potency (JCK) | Potency (N140) | Potency (P93_24) | Potency (P94_40) | Potency (PAD) | Potency (PC15) | Potency (PC26) | Potency (PC49) | Potency (SC27B) | Potency (TAB109) | Potency (TAB113) | Potency (TAB165) | Potency (W2) | outcome (CRL-7250) | outcome (HEK293) | outcome (HaCat) | max response (KB-3-1) 4.03%

O=C(O)COc1nn(Cc2ccccc2)c2ccccc12
inactive: Potency (GB4) | Potency (HB3) | Potency (ICS) | Potency (JCK) | Potency (N140) | Potency (P93_24) | Potency (P94_40) | Potency (PAD) | Potency (PC15) | Potency (PC26) | Potency (PC49) | Potency (SC27B) | Potency (TAB109) | Potency (TAB113) | Potency (TAB165) | max response (CRL-7250) -2.07% | outcome (HEK293) | outcome (HaCat) | max response (KB-3-1) -3.25%

CC1(C)[C@@H]2CC[C@@]1(C)C(=O)C2
inactive: Potency (GB4) | Potency (HB3) | Potency (ICS) | Potency (JCK) | Potency (N140) | Potency (P93_24) | Potency (P94_40) | Potency (PAD) | Potency (PC15) | Potency (PC26) | Potency (PC49) | Potency (SC27B) | Potency (TAB109) | Potency (TAB113) | Potency (TAB165) | Potency (W2) | outcome (CRL-7250) | outcome (HEK293) | outcome (HaCat) | max response (KB-3-1) -13.1%

O=C(Oc1ccccc1C(=O)O)c1ccccc1O
inactive: Potency (GB4) | Potency (HB3) | Potency (ICS) | Potency (JCK) | Potency (N140) | Potency (P93_24) | Potency (P94_40) | Potency (PAD) | Potency (PC15) | Potency (PC26) | Potency (PC49) | Potency (SC27B) | Potency (TAB109) | Potency (TAB113) | Potency (TAB165) | Potency (W2) | max response (CRL-7250) 4.21% | outcome (HEK293) | outcome (HaCat) | max response (KB-3-1) -14.6%

O=Cc1ccccc1C=O
inactive: Potency (GB4) | Potency (HB3) | Potency (ICS) | Potency (JCK) | Potency (N140) | Potency (P93_24) | Potency (P94_40) | Potency (PAD) | Potency (PC15) | Potency (PC26) | Potency (PC49) | Potency (SC27B) | Potency (TAB109) | Potency (TAB113) | Potency (TAB165) | Potency (W2) | max response (CRL-7250) -8.99% | outcome (HEK293) | max response (HaCat) 3.01% | max response (KB-3-1) -3.37%

COc1ccc(S(=O)(=O)Nc2nnc(CC(C)C)s2)cc1
inactive: Potency (GB4) | Potency (HB3) | Potency (ICS) | Potency (JCK) | Potency (N140) | Potency (P93_24) | Potency (P94_40) | Potency (PAD) | Potency (PC15) | Potency (PC26) | Potency (PC49) | Potency (SC27B) | Potency (TAB109) | Potency (TAB113) | Potency (TAB165) | Potency (W2) | max response (CRL-7250) 0.202% | max response (HEK293) -9.93% | max response (HaCat) -5.69% | max response (KB-3-1) -8.69% and 6.78%

CC1(C)CO[C@@H](CC(=O)O)CN1
inactive: Potency (GB4) | Potency (HB3) | Potency (ICS) | Potency (JCK) | Potency (N140) | Potency (P93_24) | Potency (P94_40) | Potency (PAD) | Potency (PC15) | Potency (PC26) | Potency (PC49) | Potency (SC27B) | Potency (TAB109) | Potency (TAB113) | Potency (TAB165) | Potency (W2) | outcome (CRL-7250) | outcome (HEK293) | outcome (HaCat) | max response (KB-3-1) 9.26%

CCCCN(CCCC)CCCOC(=O)c1ccc(N)cc1
inactive: Potency (GB4) | Potency (HB3) | Potency (ICS) | Potency (JCK) | Potency (N140) | Potency (P93_24) | Potency (P94_40) | Potency (PAD) | Potency (PC15) | Potency (PC26) | Potency (PC49) | Potency (SC27B) | Potency (TAB109) | Potency (TAB113) | Potency (TAB165) | outcome (CRL-7250) | outcome (HEK293) | max response (HaCat) -1.28% | max response (KB-3-1) -15.2%
